# Laboratory results from PubChem BioAssay (EPA / NIEHS).
# Values joined by “and” are separate entries in the source; they are usually repeats but may differ in a detail not shown here. Identical values can stand only once. Inconclusive results are not listed. Some compounds were tested as several samples or in several runs, with calls that do not always agree. Active and inactive are the calls of the source. How the source made its calls: active means hit-call score of the fitted dose curve at least 0.9, where 1 is the maximum; inconclusive means response in the unintended direction; inactive means score below 0.9.
# Target: Cellular tumor antigen p53 (Homo sapiens) (UniProt P04637)
# Sequence (P04637 whole entry, looked up): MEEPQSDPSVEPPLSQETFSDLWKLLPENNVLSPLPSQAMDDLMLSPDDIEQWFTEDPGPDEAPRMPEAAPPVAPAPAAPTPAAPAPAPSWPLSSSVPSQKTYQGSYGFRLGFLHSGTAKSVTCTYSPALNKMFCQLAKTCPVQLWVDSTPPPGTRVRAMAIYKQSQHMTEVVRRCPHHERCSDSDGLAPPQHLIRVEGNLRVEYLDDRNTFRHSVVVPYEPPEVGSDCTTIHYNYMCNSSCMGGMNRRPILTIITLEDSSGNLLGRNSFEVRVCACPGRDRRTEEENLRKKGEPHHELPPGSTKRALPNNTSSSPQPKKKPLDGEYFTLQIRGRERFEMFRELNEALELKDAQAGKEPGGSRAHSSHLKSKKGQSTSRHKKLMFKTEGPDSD
# Test: TOX21_p53_BLA_p4_ratio: Tox21 HCT-116 p53 Agonism Beta-lactamase Assay, Ratio, Phase 4 (AID 2283601)
# From the text: TOX21_p53_BLA_p4 is a cell-based, single-readout assay that uses HCT116, a human intestinal cell line, […] in a 1536-well plate.TOX21_p53_BLA_p4_ratio is an assay readout measuring reporter gene via receptor activity and designed using inducible reporter (beta lactamase induction) detected with GAL4 b-lactamase reporter gene. The signal is derived from the ratio of cleaved (ch2) to uncleaved (ch1)reporter gene substrate used as the measure of target activity.Data from the assay component TOX21_p53_BLA_p4_ratio was analyzed into 1 assay endpoint. This assay endpoint, TOX21_p53_BLA_p4_ratio, was analyzed in the positive analysis fitting direction relative to DMSO as the negative control and baseline of activity. Using a type of inducible reporter, gain-of-signal activity can be used to understand changes in the reporter gene as they relate to the gene TP53. Furthermore, this assay endpoint can be referred to as a primary readout, because this assay has produced multiple assay endpoints where this ratio serves a reporter gene function to understand target activity. To generalize the intended target to other relatable targets, this assay endpoint is annotated to the DNA binding intended target family, where the subfamily is tumor suppressor.
# Thawing Method: Place 14 mL of pre-warmed thaw medium into a 15 mL of conical tub. Remove the vial of cells to be thawed from liquid nitrogen and thaw rapidly by placing at 37C in a water bath with gentle agitation for 1-2 minutes. Decontaminate the vial by wiping with 70% ethanol before opening in a biological safety cabinet. Transfer the vial contents drop-wise into 14 mL of thaw medium in a sterile 15-mL conical tub. Centrifuge cells at 900 rpm for 4 minutes and resuspend in thaw medium. Transfer contents to the T75 tissue culture flask containing Thaw Medium and place flask in a humidified 37C/5% CO2 incubator. Switch to growth medium at first passage.Propagation Method: Aspirate medium, rinse once in DPBS, add 0.25% Trypsin/EDTA and swirl to coat the cell evenly. Add an equal volume of Growth Medium to inactivate Trypsin after 2-3 minutes incubation at 37C. Centrifuge cells at 900 rpm for 4 minutes and resuspend in growth medium. Cell should be passage or fed at least twice a week.Assay Protocol: Harvest cells from culture in growth medium and resuspend in assay medium. 2.2 Dispense 4000 cells/5 uL/well into 1536-well black/clear bottom plates using a Multidrop dispenser. After the cells were incubated at 37C for 5 hours, 23 nL of compounds dissolved in DMSO were transferred to the assay plate by a PinTool resulting in a 217-fold dilution. Incubate the plates for 16 hours at 37C, 5% CO2. Add 1 uL of 6X LiveBLAzer FRET B/G (CCF4-AM) Substrate Mixture to each well using a BioRAPTR dispenser and incubate the plates at room temperature for 2 hours. Measure fluorescence intensity at 460 and 530 nm emission and 405 nm excitation by an Envision detector. Data is expressed as the ratio of 460nm/530nm emissions. Add 4 uL of Cell-titer Glo to each well using BioRAPTR and incubate the plates at room temperature for 2 hours. Measure fluorescence intensity by a VewLux plate reader.
Structure (SMILES),outcome,AC50
CCCCCC(=O)O,inactive,–
COc1ccc(S(=O)(=O)N2C(=O)[C@@](c3ccccc3OC)(N3C[C@H](O)C[C@H]3C(=O)N(C)C)c3cc(Cl)ccc32)c(OC)c1,–,86.6 µM (active)
CC(=O)OC/C=C(\C)CCC=C(C)C,inactive,–
O=C(O)CCCCC(=O)O,inactive,–
Cc1oc(-c2ccccc2)nc1CCOc1cccc2c1ccn2CCC(=O)O,inactive,–
O=[N+]([O-])C(CO)(CO)CO,inactive,–
CC1=C(/C=C/C(C)=C/C=C/C(C)=C/CO)C(C)(C)CCC1,inactive,–
CCCCCCC(=O)OCC,inactive,–
Nc1nc(N)c2nc(CNc3ccc(C(=O)N[C@@H](CCC(=O)O)C(=O)O)cc3)cnc2n1,inactive,0.0582 µM (active)
COc1cc(-c2nc(NC(=O)c3cc4cc(C)cc(C)c4n3CC(=O)O)sc2CCC2CCCCC2)c(OC)cc1Cl,–,3.39 µM (active)
Cc1ccc(C)c(C)c1,inactive,–
C=CCOC(=O)c1ccccc1C(=O)OCC=C,inactive,–
CC=Cc1ccc(O)c(OC)c1,inactive,–
CCOc1ccc2c(c1)C(C)=CC(C)(C)N2,inactive,76.6 µM (active)
Cc1ccc(C(C)C)c(O)c1,inactive,86.6 µM (active)
O=C(N[C@@H](Cc1ccccc1)[C@@H](O)C(=O)N1C[C@@H](O)[C@@H](O)C1)c1cc2cc(Cl)ccc2[nH]1,inactive,–
CC(=O)Oc1ccccc1C(=O)O,inactive,–
CCCCCCCCCCC,inactive,–
c1cc(-c2ccncc2)ccn1,inactive,–

Structure (SMILES),outcome,AC50
CCOC(=O)CCC(=O)OCC,inactive,–
CNCc1cc(F)ccc1Oc1ccc(Cl)c(Cl)c1,–,64.4 µM (active)
CCOC(=O)C(C)(C)Oc1ccc(Cl)cc1,inactive,–
Cc1ccc(C)c(O)c1C,inactive,–
Clc1cc(Cl)c(Cl)cc1Cl,inactive,–
CC(=O)OCCOCCOCCOC(C)=O,inactive,–
Cc1cc(NC(=O)C(=O)O)cc(C)c1Oc1ccc(O)c2c1CCC2,inactive,–
C1CCC(SSC2CCCCC2)CC1,inactive,–
NCC1(Cc2noc(=O)[nH]2)CCCCC1,inactive,–
COCCOCCOC,inactive,–
Cc1ccccc1Cl,inactive,–
CCCCCCCCCCCCCO,inactive,–
CNC(=O)[C@H]1O[C@@H](n2cnc3c(NCc4cc(Cl)ccc4OCc4cc(C)no4)ncnc32)[C@H](O)[C@@H]1N,inactive,–
O=c1[nH]cc(F)c(=O)[nH]1,–,3.73 µM (active) and 4.64 µM (active) and 5.42 µM (active)
Cc1cccc(C)c1O,inactive,–
Oc1ccc2ccccc2c1N=Nc1ccccc1,inactive,–
CC(C)c1ccc(C(=O)N=C(N)N)cc1S(C)(=O)=O,inactive,–
Nc1ccccc1N,inactive,–
